Screening data (PubChem BioAssay)
HIV RNase H inh-1: inhibitors of HIV-1 reverse transcriptase RNase H | P04585 | RT-RNase H RNA/DNA duplex cleavage, fluorescence | inhibition, % at 10 µM | 1.9% of 65,000 active; in the data active means inhibition above about 50%
HIV RNase H inh-2: confirmation of HIV-1 reverse transcriptase RNase H inhibitors. 39% of 1,000 active. inhibition, % at 10 µM. Recombinant RT RNase H, fluorescent RNA/DNA duplex cleavage. shares compounds with HIV RNase H inh-1; in the data active means inhibition above about 48%
An asterisk follows results filed as active; ? = inconclusive. Shown is part of a subset that was picked to be rich in hits.

SMILES	HIV RNase H inh-1	others
CN(C)c1ccc(C(=O)Nc2nnc(-c3ccc(Cl)cc3)o2)cc1	57.1*	HIV RNase H inh-2=31.2
CC(C)NC(=O)C1(O)c2ccccc2NC(=O)N1c1ccc(Cl)c(Cl)c1 (centres undefined)	-1.2
COC(=O)c1ccccc1NC(=O)c1sc(N)nc1C	-40.1
CC1CCN(S(=O)(=O)c2ccc(NC(=O)Cn3nnc(-c4ccccc4)n3)cc2)CC1	69.6*	HIV RNase H inh-2=68.4*
Cc1ccc(NC2c3ncccc3C(=O)N2c2ccccc2C)cc1C (centres undefined)	56.2*	HIV RNase H inh-2=11.0
O=C(Nc1ccc(-c2nc3ccccc3o2)cc1)c1ccc2c(c1)OCO2	26.9
COc1ccc(C2OC(=O)CC2C(=O)NC2CCCCCC2)cc1OC (centres undefined)	-6.5
COc1ccc(OC)c(C2CC(=O)N3CN(c4cccc(Cl)c4)CSC3=C2C#N)c1 (centres undefined)	-7.7
O=C(NCc1cccnc1)c1cn(CCc2ccccc2)nn1	-3.0
O=C1C(=C2CCCCC2)SC(=S)N1Cc1ccco1	6.0
O=C(c1ccc(F)cc1)C1CCN(C(=O)N2CCOCC2)CC1	6.9
CCOC(=O)c1c(NC(=O)c2cccs2)sc2c1CCCC2	1.6
O=c1[nH]c(SCc2cccc(Cl)c2)nc2c1CCCC2	-31.9
O=C1C2C3c4ccccc4C(c4ccccc43)C2C(=O)N1Cc1ccco1 (centres undefined)	-3.8
COc1ccccc1NC(=O)c1oc2ccccc2c1NC(=O)c1ccco1	23.7
O=C(Nn1c(=S)[nH]c2ccccc2c1=O)c1ccncc1	2.0
COc1ccc(Cl)cc1NC(=O)CSc1nncn1-c1cccnc1	-15.8
NC(=O)c1sc2nc(N3CCCCC3)c3c(c2c1N)CCCC3	-35.0
COc1ccc(-c2noc(-c3ccccc3F)n2)cc1	-11.7
COc1ccc(C2(CNC(=O)CCC(=O)O)CCCC2)cc1	11.1
O=C(Nc1ccccc1C(=O)N1CCCC1)c1cccc(S(=O)(=O)N2CCCCC2)c1	-21.3
CCN1CCN(C(c2cc3cccc(C)c3[nH]c2=O)c2nnnn2Cc2ccccc2)CC1 (centres undefined)	0.5
O=C(c1ccco1)c1nnn(Cc2ccccc2)c1-c1ccccc1	-23.4
O=C(c1ccc(Cl)s1)N1CCN(c2ccccc2)CC1	-5.2
Cc1cc(NS(=O)(=O)c2ccccc2)c(C)c(Cl)c1O	79.8*	HIV RNase H inh-2=-6.1
SMILES	HIV RNase H inh-1	others
COc1ccc(C(=O)N(Cc2nc(-c3ccc(C)cc3)no2)C2CCCCC2)cc1OC	6.3
Cn1c(=O)c2c(SCc3ccccc3)nc(-c3ccco3)nc2n(C)c1=O	51.5*	HIV RNase H inh-2=13.3
CCCc1cc(C(=O)Nc2cccc(C(C)=O)c2)no1	-7.1
COc1ccc(NC(=O)c2cc(C)on2)cc1OC	0.9
O=C(c1ccc2c3c(cccc13)C(=O)N(O)C2=O)N1CCCCC1	80.0*	HIV RNase H inh-2=70.3*
Cc1ccccc1NS(=O)(=O)c1cc(S(C)(=O)=O)ccc1Cl	-0.3
Cc1csc(=N)n1CC(=O)N1CCc2ccccc21	5.1
Cc1ccc(-c2nc3ccccc3o2)cc1NC(=O)c1ccc2c(c1)OCO2	61.8*	HIV RNase H inh-2=14.0
Cc1nnc(SCCn2c(N(C)Cc3ccccc3)nc3c2c(=O)n(C)c(=O)n3C)s1	-4.9
CCCCCC(=O)Nc1ccc(S(=O)(=O)Nc2nccnc2OC)cc1	-19.1
O=c1[nH]c2cc3c(cc2cc1CN(Cc1ccccc1)Cc1nnnn1Cc1ccco1)OCCO3	21.4
CCOC(=O)Cc1csc(NC(=O)Cc2cccs2)n1	9.2
Cc1cc(NC(=O)Cc2cccs2)no1	73.5*	HIV RNase H inh-2=36.5
CCn1cc(C(=O)Nn2cnnc2)c(=O)c2ccc(C)nc21	2.4
CCOC(=O)c1sc(NC(=O)CSc2ncn[nH]2)c(C#N)c1C	2.9
COc1cc(-c2ccc(NC(=O)CN3CCCCC3)c(OC)c2)ccc1NC(=O)CN1CCCCC1	-2.3
O=c1c2[nH]c3ccc(F)cc3c2ncn1CCN1CCN(Cc2ccccc2)CC1	-32.0
CCOc1cccc(-c2nn3c(-c4ccco4)nnc3s2)c1	-4.4
COC(=O)c1ccc(Cn2cnc3c(sc4nc(N5CCOCC5)c5c(c43)CCCC5)c2=O)o1	64.4*	HIV RNase H inh-2=?
Cc1c(NC(=O)CCc2ccc(S(=O)(=O)N3CCOCC3)cc2)c(=O)n(-c2ccccc2)n1C	1.7
Clc1ccccc1-c1nnc2sc(-c3ccco3)nn12	-23.9
Cc1ccc(CSc2nc3c(c(=O)[nH]2)C(c2ccncc2)C2=C(CCCC2=O)N3)cc1 (centres undefined)	59.3*	HIV RNase H inh-2=40.3
Cc1ccccc1-n1c(C)nc2ccccc21	-18.8
CCOC(=O)C1C(=O)NC(SCC(=O)OC)=C(C#N)C1c1ccccc1OCC (centres undefined)	36.7
Cc1ccc(-n2c(Cc3cccn3C)nnc2SCC(=O)NCc2ccc3c(c2)OCO3)cc1	-7.2
Cc1cc(C(=O)Nc2ccccc2C#N)n(-c2ccccc2)n1	-11.0
CC(=O)Cc1nsc(NC(=O)c2ccc(-c3cccc(C(F)(F)F)c3)o2)n1	1.0
